Measurements as given in PubChem BioAssay (Tox21).
Inconclusive results are not listed. The source made the active and inactive calls. Unless noted, calls follow the shape of the dose curve; as a rule, active = well fitted curve in the direction sought with a large enough effect in the repeat runs; inconclusive = weak or mixed curves; inactive = no such curve, though single readings can be large; an effect the other way counts as inactive or inconclusive.

Assays:
[1] = qHTS RealTime-Glo MT Cell Viability Assay in HEK293 cells - 24 hour (AID 1224886); also: top concentration of the series differs between compounds; nearly all actives have a fitted effect of over 50% in size
Procedure, shortened: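 Nonlytic real-time viability readout: viable cells convert prosubstrate to NanoLuc substrate, giving luminescence proportional to live cell number. HEK293, 600 cells/well, compound added after 5 h, continuous culture at 37 C.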

[2] = qHTS RealTime-Glo MT Cell Viability Assay in HEK293 cells - 8 hour (AID 1224887); also: top concentration of the series differs between compounds; nearly all actives have a fitted effect of over 50% in size
Procedure, shortened: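 Real-time viability in HEK293: signal arises when living cells convert a prosubstrate for NanoLuc in the medium, so luminescence tracks viable cell number. Compound (23 nL, DMSO) added 5 h post-seeding; kinetic reads at 0–40 h, 37 C.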

[3] = A CellTox Green Cytotoxicity Assay to monitor cytotoxicity in HEK293 cells - 16 hour (AID 1224888); also: nearly all actives have a fitted effect of over 35% in size
Procedure, shortened: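 Cells (HEK293, 600/well) and dye reagent are dispensed together. After 5 h at 37 C, 23 nL compound is pinned in. Plates stay at 37 C for 40 h with fluorescence read at 0h, 8h, 16h, 24h, 32h and 40h.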

[4] = qHTS RealTime-Glo MT Cell Viability Assay in HepG2 cells - 0 hour (AID 1224889); also: nearly all actives have a fitted effect of over 50% in size
Procedure, shortened: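 Luminescence read-out: viable HepG2 cells reduce a prosubstrate to a NanoLuc substrate, giving a signal proportional to live cell number. Reads taken at 0, 8, 16, 24, 32 and 40 h of compound exposure at 37 C.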

[5] = A CellTox Green Cytotoxicity Assay to monitor cytotoxicity in HepG2 cells - 8 hour (AID 1224890); also: nearly all actives have a fitted effect of over 45% in size
Procedure, shortened: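 Cells and non-lytic dye reagent are dispensed together (600 HepG2 cells/well) and incubated 5 h before DMSO compound transfer. Kinetic fluorescence is then recorded in the same wells during 40 h at 37 C.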

[6] = qHTS assay to identify small molecule antagonists of the estrogen receptor alpha (ER-alpha) signaling pathway using the BG1 cell line in the presence of 0.1 nM 17-beta-estradiol - cell viability counter screen (AID 1259241); also: nearly all actives have a fitted effect of over 40% in size
Procedure, shortened: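 VM7Luc4E2 cells (endogenous full-length ER-alpha, 4xERE-luciferase), cultured 5 days in charcoal-stripped serum, exposed to compounds with 0.1 nM 17beta-estradiol (final) for 22 hr at 37C. Viability read in same wells as live-cell protease fluorescence after 30 min.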

[7] = qHTS assay to identify small molecule antagonists of the androgen receptor (AR) signaling pathway using the MDA cell line in the presence of 0.5 nM R1881 - cell viability counter screen (AID 1259242); also: nearly all actives have a fitted effect of over 45% in size
Procedure, shortened: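 Steps: plate MDA-kb2 cells, rest 5 hr at 37C without CO2; pin in compounds in DMSO; add R1881 to 0.5 nM final; incubate 16 hr; add CellTiter-Fluor, 30 min; read fluorescence.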

[8] = target: Androgen receptor (Homo sapiens) (UniProt P10275); assay: qHTS assay to identify small molecule antagonists of the androgen receptor (AR) signaling pathway using the MDA cell line in the presence of 0.5 nM R1881 (AID 1259243); also: nearly all actives have a fitted effect of over 50% in size
Androgen receptor (Homo sapiens), sequence (P10275 whole entry, looked up): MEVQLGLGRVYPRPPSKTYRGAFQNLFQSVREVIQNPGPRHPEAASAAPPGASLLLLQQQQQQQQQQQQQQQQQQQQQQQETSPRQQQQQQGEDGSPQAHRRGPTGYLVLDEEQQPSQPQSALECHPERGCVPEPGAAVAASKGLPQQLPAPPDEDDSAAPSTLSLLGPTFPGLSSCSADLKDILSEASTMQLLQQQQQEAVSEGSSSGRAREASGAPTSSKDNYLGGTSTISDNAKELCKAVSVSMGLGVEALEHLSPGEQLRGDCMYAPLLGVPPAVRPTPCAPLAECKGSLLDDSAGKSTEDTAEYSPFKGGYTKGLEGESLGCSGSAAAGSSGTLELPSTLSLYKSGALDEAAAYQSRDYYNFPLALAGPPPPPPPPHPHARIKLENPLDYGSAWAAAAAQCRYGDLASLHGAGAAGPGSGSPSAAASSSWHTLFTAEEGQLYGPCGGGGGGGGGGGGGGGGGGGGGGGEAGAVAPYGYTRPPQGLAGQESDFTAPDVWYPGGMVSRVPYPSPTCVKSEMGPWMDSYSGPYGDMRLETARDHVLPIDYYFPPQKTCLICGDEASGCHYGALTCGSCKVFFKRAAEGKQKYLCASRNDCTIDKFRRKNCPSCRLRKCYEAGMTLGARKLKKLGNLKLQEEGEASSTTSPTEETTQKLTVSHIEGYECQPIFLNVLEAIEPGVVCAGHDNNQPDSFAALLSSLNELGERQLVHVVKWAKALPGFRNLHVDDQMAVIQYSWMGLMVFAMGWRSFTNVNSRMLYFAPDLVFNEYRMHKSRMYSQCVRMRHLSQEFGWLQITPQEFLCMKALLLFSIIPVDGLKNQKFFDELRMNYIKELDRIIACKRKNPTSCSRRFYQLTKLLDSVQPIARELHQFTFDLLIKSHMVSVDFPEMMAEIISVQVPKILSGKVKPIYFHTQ
Procedure, shortened: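 Stably transfected MDA-kb2 cells express luciferase from an MMTV promoter bearing both AR and GR response elements. Compounds plus 0.5 nM R1881 (final) were incubated 16 hr at 37C without CO2, then luminescence measured.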

[9] = target: Estrogen receptor (Homo sapiens) (UniProt P03372); assay: qHTS assay to identify small molecule antagonists of the estrogen receptor alpha (ER-alpha) signaling pathway using the BG1 cell line in the presence of 0.1 nM 17-beta-estradiol (AID 1259244); also: nearly all actives have a fitted effect of over 50% in size
Estrogen receptor (Homo sapiens), sequence (P03372 whole entry, looked up): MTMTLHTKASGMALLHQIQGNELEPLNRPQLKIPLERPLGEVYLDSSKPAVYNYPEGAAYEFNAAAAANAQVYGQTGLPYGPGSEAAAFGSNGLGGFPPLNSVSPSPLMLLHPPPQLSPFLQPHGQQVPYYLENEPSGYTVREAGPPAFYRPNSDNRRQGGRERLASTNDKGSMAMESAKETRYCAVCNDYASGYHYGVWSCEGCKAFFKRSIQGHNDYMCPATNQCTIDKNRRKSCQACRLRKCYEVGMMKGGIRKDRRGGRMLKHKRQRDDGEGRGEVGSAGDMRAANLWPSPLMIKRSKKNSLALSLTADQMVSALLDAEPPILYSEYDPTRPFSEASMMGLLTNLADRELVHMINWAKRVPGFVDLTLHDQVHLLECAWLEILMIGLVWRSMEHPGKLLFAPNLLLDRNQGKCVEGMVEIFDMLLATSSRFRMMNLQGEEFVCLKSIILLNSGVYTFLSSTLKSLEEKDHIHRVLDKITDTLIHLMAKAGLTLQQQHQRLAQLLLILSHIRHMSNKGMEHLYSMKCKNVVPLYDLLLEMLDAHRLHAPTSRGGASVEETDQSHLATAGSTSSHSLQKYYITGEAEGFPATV
Procedure, shortened: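 Antagonist mode: compounds in DMSO are pinned onto VM7Luc4E2 reporter cells, 0.1 nM final 17beta-estradiol is added, and after 22 h at 37C luciferase luminescence is measured with ONE-Glo.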

[10] = qHTS assay to identify small molecule HDAC inhibitors (AID 1259364);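 also: wild-type HCT-116 cells with endogenous class I/II HDAC activity; top concentration of the series differs between compounds; nearly all actives have a fitted effect of over 45% in size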
Procedure, shortened: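 Cells (HCT-116, wild type) are seeded at 1,500 per well, incubated overnight, treated with compound in DMSO for 2 hr, then developed with HDAC-Glo I/II reagent for 30 min at room temperature.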

[11] = qHTS assay to identify small molecule HDAC inhibitors - cell viability counter screen (AID 1259365)
Procedure, shortened: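 Wild-type HCT-116 cells, 1,500/well, cultured overnight, then compound-treated 2 h at 37 C. Viability measured as ATP luminescence with CellTiter-Glo after 30 min at room temperature.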

[12] = qHTS assay to identify small molecule agonists of the sonic hedgehog signaling (Shh) pathway - cell viability counter screen (AID 1259366); also: nearly all actives have a fitted effect of over 50% in size
Procedure, shortened: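 NIH/3T3-derived Gli1-Luc reporter cells, 2,000 per well, received compound after 4 h and were treated about 23 h at 37C. Viability measured in the same wells by CellTiter-Fluor fluorescence after 1 h.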

[13] = qHTS assay to identify small molecule antagonists of the sonic hedgehog signaling (Shh) pathway - cell viability counter screen (AID 1259367); also: nearly all actives have a fitted effect of over 55% in size
Procedure, shortened: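 Fluorescence read-out (CellTiter-Fluor, 1 hr at 37C) taken after 23 hr compound treatment of 3T3 Gli1-Luc cells stimulated with conditioned medium. Cells were seeded at 2,000 per well and pre-incubated 4 hr.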

[14] = qHTS assay to identify small molecule agonists of the sonic hedgehog signaling (Shh) pathway (AID 1259368; calls by dose curve;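 also: NIH/3T3-derived 3T3Gli1-Luc cells carrying a stable Gli1-driven firefly luciferase reporter; series mostly up to about 92 µM; nearly all actives have a fitted effect of over 15% in size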)
Procedure, shortened: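 Cells of a mouse NIH/3T3 clone stably expressing luciferase under the Gli1 transcriptional response element are exposed to test chemicals for 24 hr at 37 C. Pathway activation is detected as a rise in luminescence.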

[15] = qHTS assay to identify small molecule antagonists of the sonic hedgehog signaling (Shh) pathway (AID 1259369; calls by dose curve; also: nearly all actives have a fitted effect of over 45% in size)
Procedure, shortened: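 Cells are plated and held 4hr at 37 C, compounds (DMSO) are pinned in, conditioned medium is added to stimulate the pathway, and after 24hr luciferase reagent is added for 30min before luminescence is read.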

[16] = target: Estrogen receptor beta (Homo sapiens) (UniProt Q92731); assay: qHTS assay to identify small molecule agonists of the estrogen receptor beta (ER-beta) signaling pathway (AID 1259377; active = well fitted activation curve with a large enough effect in the signal ratio in the repeat runs, not every such curve was filed as active; the % refers to the signal ratio)
Estrogen receptor beta (Homo sapiens), sequence (Q92731 whole entry, looked up): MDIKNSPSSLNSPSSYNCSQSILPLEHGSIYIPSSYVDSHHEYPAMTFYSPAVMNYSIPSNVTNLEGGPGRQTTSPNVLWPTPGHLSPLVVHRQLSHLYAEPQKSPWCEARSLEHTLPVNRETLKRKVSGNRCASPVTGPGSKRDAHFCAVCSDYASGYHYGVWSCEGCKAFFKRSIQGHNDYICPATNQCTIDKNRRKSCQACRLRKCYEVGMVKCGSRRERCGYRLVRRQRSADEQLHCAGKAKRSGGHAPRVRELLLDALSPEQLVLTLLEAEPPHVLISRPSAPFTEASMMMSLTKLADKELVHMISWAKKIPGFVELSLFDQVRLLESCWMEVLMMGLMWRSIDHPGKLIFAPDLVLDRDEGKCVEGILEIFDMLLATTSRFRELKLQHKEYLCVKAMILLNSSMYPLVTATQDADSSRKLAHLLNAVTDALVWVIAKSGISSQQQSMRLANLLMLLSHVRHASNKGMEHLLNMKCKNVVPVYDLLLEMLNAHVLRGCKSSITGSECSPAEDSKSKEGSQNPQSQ
Procedure, shortened: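 ER-beta-UAS-bla HEK293T cells in medium with 2% charcoal-stripped FBS were exposed to compounds for 16 h at 37C. Beta-lactamase reporter activity was read as fluorescence after 2 h with LiveBLAzer B/G FRET substrate at room temperature.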

[17] = target: Estrogen receptor beta (Homo sapiens) (UniProt Q92731); assay: qHTS assay to identify small molecule antagonists of the estrogen receptor beta (ER-beta) signaling pathway (AID 1259378; active = well fitted inhibition curve with a large enough effect in the signal ratio in the repeat runs, not every such curve was filed as active; the % refers to the signal ratio)
Procedure, shortened: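 ER-beta-UAS-bla HEK293T cells in 2% charcoal-stripped FBS medium treated with compound plus 1nM final 17-beta-estradiol for 16 hr at 37C. Beta-lactamase reporter read by FRET substrate fluorescence after 2 hours at room temperature.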

[18] = qHTS assay to identify small molecule agonists of the androgen receptor (AR) signaling pathway in the presence of an antagonist - cell viability counter screen (AID 1259379);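 also: MDA-kb2 human breast cancer cells carrying an MMTV luciferase reporter; series mostly up to about 92 µM; nearly all actives have a fitted effect of over 25% in size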
Procedure, shortened: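 Cytotoxicity is assessed by CellTiter-Fluor in MDA-kb2 cells carrying an MMTV-driven luciferase reporter. Cells receive 3.0uM nilutamide plus compounds at 15 concentrations and incubate 16 hr at 37C without CO2 before fluorescence reading.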

[19] = qHTS assay to identify small molecule agonists of the estrogen receptor beta (ER-beta) signaling pathway - cell viability counter screen (AID 1259380); also: nearly all actives have a fitted effect of over 30% in size
Procedure, shortened: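 Cytotoxicity is measured in parallel with the reporter screen: after 16 hr compound exposure at 37C and a 2 hr LiveBLAzer step, CellTiter-Glo is added to the same ER-beta-UAS-bla HEK293T wells and luminescence read after 30 min.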

[20] = qHTS assay to identify small molecule phospholipidosis (PLD) inducers (AID 1259344; active = well fitted curve in the direction sought with a large enough effect; an effect the other way counts as inactive or inconclusive)
Procedure, shortened: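 Read-out is LipidTOX Red fluorescence (ex 595/em 615) imaged in HepG2 cells after 24 h compound exposure at 37 C, with Hoechst nuclear counterstain (ex 352/em 461) allowing per-cell normalisation.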

Measured: Potency

COC(OC)C(C)c1ccccc1 (stereo not given)
not listed: [20]
inactive: all other assays above

O=CN1CCOCC1
not listed: [14] | [19] | [20]
inactive: all other assays above

CN[C@@H]1[C@H](O)[C@H](NC)[C@H]2O[C@@]3(O)C(=O)C[C@@H](C)O[C@H]3O[C@@H]2[C@H]1O
not listed: [16] | [17]
inactive: all other assays above

O=C(CN1CCN(Cc2ccc3c(c2)OCO3)CC1)N1c2ccccc2Sc2ccccc21
not listed: [9] | [12] | [14] | [16] | [17] | [19]
inactive: all other assays above

CCC(C)(C)C1CCC(=O)CC1
not listed: [9] | [15] | [16] | [17] | [19] | [20]
inactive: all other assays above

F[Si-2](F)(F)(F)(F)F
not listed: [8]
inactive: all other assays above

CCCOCCOCCOCCO
not listed: [20]
inactive: all other assays above
